Source: PMC4552634, “A New Set of Chemical Starting Points with Plasmodium falciparum Transmission-Blocking Potential for Antimalarial Drug Discovery” (PLoS ONE, 2015)
Screen size: about 13,000 compounds; about 3,200 (25%) showed an effect of 50% or more. This is one part of the list.

These molecules were tested on P. falciparum stage V gametocytes. Settings: 48 h, 5 µM; inhibitor.
Design: BacTiter-Glo ATP luminescence viability of purified stage V gametocytes in 384-well plates, per cent inhibition versus DMSO

Compound	% Inhibition [%]
Cc1[nH]c2ccc(-c3ccccc3)cc2c(=O)c1Br [TCMDC-135426]	61.46
Cc1cc(-c2ccc(O)c(CNC3CCCCC3)c2)cnc1N [TCMDC-138129]	-11.73
Cc1cccc2nc(-c3ccc(-c4ccc(CN5CCC(C(N)=O)CC5)cc4)s3)[nH]c12.O=C(O)C(F)(F)F [TCMDC-132695]	10.69
O=C(Nc1ccc(C(F)(F)F)cc1)NC1CCN(c2ccnc3cc(Cl)ccc23)CC1 [TCMDC-133568]	-13.61
O=[N+]([O-])c1ccc(NC(=NCCOc2ccccc2)Nc2ccccc2Br)c(O)c1 [TCMDC-139982]	18.66
CC(C)C(=O)NC(Nc1ccc([N+](=O)[O-])cc1)C(Cl)(Cl)Cl (centres unmarked) [TCMDC-125799]	71.39
Cc1ccccc1CCNC(=O)c1ccc(N2CCN(c3ccncc3)CC2)nc1 [TCMDC-134588]	6.86
CN(C)CCNCc1ccc(-c2ccc(-c3nc4ccc(F)cc4[nH]3)cc2)cc1 [TCMDC-132681]	40.34
COc1ccc(CNC2CCN(C)CC2)cc1-c1ccc(S(=O)(=O)NCC2CCCO2)s1 (stereo not drawn) [TCMDC-132478]	30.18
CC(=O)Oc1ccc(C(=O)Oc2ccccc2C#CC#N)cc1OC(C)=O [TCMDC-138111]	22.32
CCN(CC)CCN1C(=O)c2oc3ccc(Cl)cc3c(=O)c2C1c1ccc(SC)cc1 (centres unmarked) [TCMDC-124623]	3.621
CCCCCN1CCCC(NS(=O)(=O)c2ccc(C(=O)Nc3ccc(C(F)(F)F)cc3)cc2)C1 (centres unmarked) [TCMDC-133677]	16.66
CCCN(Cc1nnc(-c2cccs2)o1)C(=O)C1COc2ccccc2O1 (centres unmarked) [TCMDC-125333]	18.28
Cc1ccc2c(Cc3cnc(N)nc3N)cc(C)c(N)c2n1 [TCMDC-137878]	-11.15
CN(C)c1ccc(NC(=O)Nc2ccnc3ccccc23)cc1Br [TCMDC-139316]	-21.1
CCC1(CC)N=C(N)N=C(N)C1c1ccc(Cl)c(Cl)c1 (centres unmarked) [TCMDC-137597]	8.83
COC(=O)c1ccc(CC(C)NCC(O)c2cccc3ccccc23)cc1 (centres unmarked) [TCMDC-131432]	16.03
O=C(Nc1ccccc1)c1cccc(Nc2nccc(Nc3ccc(Oc4ccccc4)cc3)n2)c1 [TCMDC-138561]	74.26
CC(C)(C)c1ccc(OCCCON2C(N)=NC(N)=NC2(C)C)c(C(C)(C)C)c1 [TCMDC-131308]	56.27
CCc1ccc(Cc2cnc3nc(N)nc(N)c3c2C)cc1 [TCMDC-137686]	14.74
N#Cc1ccc2[nH]cc(-c3cn4cc(SC5CCCC5)ccc4n3)c2c1 [TCMDC-134705]	-50.98
CC(C)c1cc(N)c2cc(NC(=O)COCC(=O)Nc3ccc4nc(C(C)C)cc(N)c4c3)ccc2n1 [TCMDC-140151]	20.51
CCOc1cc(NC(=O)Nc2ccnc3ccccc23)cc(OC)c1 [TCMDC-139788]	14.31

Compound	% Inhibition [%]
COc1ccc(C2CC(=O)C3=C(C2)NC(C)=C(C(=O)OC2CCCC2)C3c2ccc(O)cc2)cc1OC (centres unmarked) [TCMDC-125626]	11.61
CC(c1cccc(S(=O)(=O)NCc2ccc(Cl)cc2Cl)c1)N1CCC(N2CCCCC2)CC1 (centres unmarked) [TCMDC-133564]	-22.09
Cc1nc(C(C)Nc2nncc(-c3ccc(Cl)cc3)n2)cs1 (stereo not drawn) [TCMDC-124636]	-29.02
Cc1cnc2cc3c(cc2c1N1CCN(C)CC1)NCC3 [TCMDC-140363]	-97.35
O=C(NOCc1ccccc1)c1cc(Cl)ccc1O [TCMDC-131603]	3.846
CCOc1ccc2ccccc2c1CNCCCCCCNCc1c(OCC)ccc2ccccc12 [TCMDC-137791]	117.2
Cc1ccc(-c2cc(C(=O)Nc3ccc(S(=O)(=O)N4CC(C)OC(C)C4)cc3)[nH]n2)c(O)c1 (stereo not drawn) [TCMDC-125180]	-20.62
C=CC[C@H](NC(=O)c1ccc(NS(=O)(=O)c2ccc3nc(N)[nH]c(=O)c3c2)cc1)C(=O)OCCCC [TCMDC-137699]	10.92
C=C[C@H]1CN2CC[C@H]1C[C@H]2[C@H](O)c1cc(/C=C/c2ccc(F)cc2)nc2ccc(OC)cc12 [TCMDC-141366]	-44.1
O=C(NCCCCN1CCN(c2cccc(Cl)c2Cl)CC1)c1ccc2c(c1)CCN(C1CCC1)CC2 [TCMDC-136053]	20.89
CC[C@@H]([C@@H](CC(C)C)C(=O)N[C@@H](CCCCNC(=O)OCc1ccccc1)C(=O)Nc1ccccn1)N(O)C=O [TCMDC-137163]	20.28
Cc1ccc(Cc2cnc(CN3CCCCC3)c(O)c2)cc1 [TCMDC-125485]	30.78
O=C(/C=C/c1ccc(Cl)c(Cl)c1)NCCCCCN1CCCC(C(=O)Nc2ccc(Cl)c(Cl)c2)C1 (stereo not drawn) [TCMDC-136126]	74.26
CO[C@@H]1C[C@@H](C(=O)Nc2ccccc2)N(c2ccc(C#N)c3ccccc23)C1 [TCMDC-135413]	86.31
O=C(CCc1ccccc1)N[C@H](Cc1c[nH]c2ccccc12)C(=O)N1CCC(NCc2ccc3c(c2)Cc2ccccc2-3)CC1 [TCMDC-135353]	27.37
COc1ccc(-c2ccc(CNCc3ccsc3)cc2)cc1S(=O)(=O)NCCN1CCCC1 [TCMDC-132283]	107.3
Nc1cc(-c2cc3c(OCc4ccccc4)cccc3[nH]2)ccn1 [TCMDC-134290]	-55.8
COc1cc(C(=O)N2CCN(C(C)C)CC2)ccc1CN(C)CCCCN1CCN(c2cccc(Cl)c2Cl)CC1 [TCMDC-136506]	104.3
O=[N+]([O-])c1nc(Br)n(Cc2ccc(Cl)cc2)n1 [TCMDC-125048]	51.98
CC(=O)Nc1ccc2[nH]cc(C3CCN(CC4CCN(C(=O)/C=C/c5ccc(Cl)c(Cl)c5)CC4)CC3)c2n1 [TCMDC-140112]	-22.97
CCCN(CCC)CCCNc1ccc(C(=O)Nc2ccc(OCC)cc2)cc1[N+](=O)[O-] [TCMDC-125691]	12.73
CC(C)CCCC(C)(C)NC[C@@H](O)[C@H](Cc1ccccc1)NC(=O)c1cccc(OCC2CC2)c1 [TCMDC-136556]	100.1
Cc1cccc(C(=O)Nc2ccnc(N3CCC(N(C)Cc4cccc(C#N)c4)CC3)c2)c1 [TCMDC-134973]	-4.566

Compound	% Inhibition [%]
S=C(Nc1ccccc1Cl)NC1CCC(CN2CCC(c3c[nH]c4ccccc34)CC2)CC1 (centres unmarked) [TCMDC-140179]	20.48
O=C(NCCc1ccccc1)N(Cc1ccccc1-c1ccc(CNC2CCCC2)cc1)C1CCN(Cc2ccccc2)CC1 [TCMDC-140613]	98.8
N#Cc1ccc2c(c1)CN(CCC1CCC(NC(=O)c3cc4cc(OC(F)(F)F)ccc4[nH]3)CC1)CC2 (stereo not drawn) [TCMDC-139160]	23.56
CC(C)C(=O)NC(c1cccs1)c1cc(Cl)c2cccnc2c1O (centres unmarked) [TCMDC-123636]	43.04
Fc1ccc2[nH]cc(CCNCc3ccc(-c4cccc(-c5nc6ccccc6[nH]5)c4)cc3)c2c1.O=C(O)C(F)(F)F [TCMDC-132573]	88.58
O=C(CC1CCCCC1)NCC(NCCCNc1cc(=O)c2ccccc2[nH]1)c1cc(Br)cc(Br)c1 (centres unmarked) [TCMDC-140315]	-37.31
C=CCc1cc(C2CCN(CCCCNC(=O)c3ccc(-c4ccc(C#N)cc4)cc3)CC2)c(OCC(N)=O)c2c1CCCC2 [TCMDC-135625]	-14.83
O=C(NCCCCN1CCC(c2ccc3c(c2OCCO)CCCC3)CC1)c1sc(-c2ccc(C(F)(F)F)cc2)nc1CO [TCMDC-138776]	39.12
COc1ccc(Cl)cc1NC(=O)Nc1ccnc2ccccc12 [TCMDC-139457]	13.69
COCCNCc1cccc(C#Cc2cc3ncnc(Nc4ccc(OCc5cccc(F)c5)c(Cl)c4)c3s2)n1 [TCMDC-138842]	7.186
CCCCC(=O)NC(c1cccs1)c1cc(Cl)c2cccnc2c1O (centres unmarked) [TCMDC-123653]	45.79
c1cc(CNc2ncc(-c3ccsc3)c(-c3nccs3)n2)ccn1 [TCMDC-125371]	35.87
Cc1cccc2[nH]c(-c3ccc(-c4cccc(CNCc5ccccc5)c4)cc3)nc12 [TCMDC-132707]	-22.49
COc1ccc(-c2nc(NC(=O)CSc3ccccc3)sc2C)cc1 [TCMDC-123814]	23.99
COc1ccc2nccc([C@@H](O)CN3CCC(NC(=O)C(c4ccccc4C)N4CCC(Cc5ccccc5)CC4)CC3)c2c1 (some centres unmarked) [TCMDC-141102]	2.818
CN(c1ccc(NC(=O)Nc2cc(C(F)(F)F)ccc2F)cc1)c1ccnc(NCCN2CCCC2)n1 [TCMDC-141635]	83.6
Nc1nccc2ccc(-c3ccc(NC(=O)Nc4cc(C(F)(F)F)ccc4F)cc3)cc12 [TCMDC-133422]	80.96
CS(=O)(=O)Cc1ccc(Nc2nccc(NC3CCN(c4nccc(C(F)(F)F)n4)CC3)n2)cc1 [TCMDC-134397]	7.117
CCCCCCn1c(Sc2ccc(C#N)c([N+](=O)[O-])c2)nnc1-c1ccccc1 [TCMDC-135607]	41.57
O=C(NC(c1ccccc1)c1ccccc1)C(c1cc2ccccc2o1)N1CCN(C(c2ccccc2)c2ccccc2)CC1 (centres unmarked) [TCMDC-141009]	-31.77
OC(CNC12CC3CC(CC(C3)C1)C2)c1cccc(C(F)(F)F)c1 (centres unmarked) [TCMDC-131509]	-56.01
O=C(c1ccco1)N1CCN(c2ccc([N+](=O)[O-])c(NC3CC3)c2)CC1 [TCMDC-125397]	97.95
